According to PubChem BioAssay (Tox21):
Inconclusive results are not listed. A call without a number means that no potency is given here. Calls of active or inactive are those of the source. Calls follow the shape of the dose curve; as a rule, active = well fitted inhibition curve with a large enough effect in the repeat runs; inconclusive = weak or mixed curves, or effect the other way; inactive = no such curve, though single readings can be large or run the other way.

assay: qHTS assay to identify small molecule antagonists of the retinoic acid receptor (RAR) signaling pathway (AID 1159552; also: nearly all actives have a fitted effect of over 50% in size); details: C3RL4 RARE luciferase reporter, retinol-stimulated, 6 h; series mostly up to 92.4 µM
Source text: National Center for Advancing Translational Sciences [NCATS]
NIH Chemical Genomics Center [NCGC]
U.S. Environmental Protection Agency [EPA]
National Institutes of Environmental Health Sciences [NIEHS]
National Toxicology Program [NTP]
U.S. Food and Drug Administration [FDA]
All-trans Retinoic acid (atRA) is the potent natural metabolite of retinol and plays an important role in normal embryonic development and maintenance of cellular phenotype in adult animals. atRA is the activating ligand for the retinoic acid receptors (RARs) which form heterodimers with retinoid X receptors (RXRs) on the retinoic acid response element (RARE). Through activation of the RAR/RXRs nuclear receptors, atRA regulates the transcription of a large number of protein-coding genes and regulatory RNAs. Intracellular levels of atRA are controlled by the retinol signaling pathway (RSP) that regulates the biosynthesis and catabolism of atRA to maintain physiological levels. Chemicals that interfere with the RSP can cause abnormal intracellular levels of atRA and therefore are potential developmental toxicants. To assess compounds for the potential adverse effect on embryonic development through interfering with retinol signaling, a cell-based RARE luciferase reporter gene assay was used. C3RL4 cell line (OARSA/CFSAN/FDA, Laurel, MD) was used to screen Tox21 10K compound library for identifying inhibitors of the RSP.
Tox21 Assay Protocol Summary:
C3RL4 cells were seeded at 1,000/well in 4 uL of assay medium into white solid 1,536-well tissue culture plates (Greiner Bio-One North America Inc. Monroe, NC) using a Multidrop Combi (Thermo Scientific, Waltham, MA) dispenser. After incubation at 37 C and 5% CO2 for an overnight, 23 nL of compounds dissolved in DMSO, positive control or DMSO only were transferred by a Pintool station (Kalypsys, San Diego, CA). One ul of 1 uM (final concentration) of Retinol was added right after the compound addition by using a Flying Reagent Dispenser (FRD) (Aurora Discovery, San Diego, CA). After 6 hr incubation at 37 C and 5% CO2, 5 uL of Amplite Luciferase reagent (AAT Bioquest Inc. Sunnyvale, CA) was added to each assay plate using an FRD. Luminescence was quantified on a ViewLux plate reader (PerkinElmer, Waltham, MA) after 30 min incubation at room temperature.
Potency is read from the fitted curve at half-maximal effect.

Structure (SMILES) | Potency
c1ccc2[nH]cnc2c1 | inactive
CN(C)c1ccc(C(=N)c2ccc(N(C)C)cc2)cc1 | inactive
CN(C)c1cccc(O)c1 | inactive
CCOC(=O)C1OC1c1ccccc1 (stereo not given) | inactive
Cc1cc(Cc2ccc(N)c(C)c2)ccc1N | inactive
CC1(C)CC(N=C=O)CC(C)(CN=C=O)C1 (stereo not given) | inactive
CC(C)NCC(O)COc1cccc2ccccc12 (stereo not given) | inactive
CCCCCCC(C)(C)S | inactive
CCC(=O)O | inactive
Oc1ccc2ccccc2c1 | inactive
Cc1cc(O)c2c(c1)C(=O)c1cc(O)cc(O)c1C2=O | inactive
CNC[C@H](O)[C@@H](O)[C@H](O)[C@H](O)CO | inactive
O=[N+]([O-])C(CO)(CO)CO | inactive
CCC(C)C=O (stereo not given) | inactive
NS(=O)(=O)c1cc2c(cc1Cl)NC=NS2(=O)=O | inactive
CC1=C(/C=C/C(C)=C/C=C/C(C)=C/CO)C(C)(C)CCC1 | inactive
c1ccc2ccccc2c1 | inactive
Oc1ccc(OCc2ccccc2)cc1 | inactive
Nc1nc2ncc(CNc3ccc(C(=O)N[C@@H](CCC(=O)O)C(=O)O)cc3)nc2c(=O)[nH]1 | inactive
O=[N+]([O-])c1cc(N(CCO)CCO)ccc1NCCO | 30.6 µM (active)

Structure (SMILES) | Potency
C=C1CC[C@H](O)CC1=C/C=C1\CCC[C@]2(C)[C@@H]([C@H](C)/C=C/[C@H](C)C(C)C)CC[C@@H]12 | inactive
C=C(C)C(=O)OCCCCCCCCCCCC | inactive
CC(=O)CCc1ccccc1 | inactive
C=C(C)C(=O)OCCCCCC | inactive
NCc1cccc(CN)c1 | inactive
CCCCC(CC)C(=O)OCCOCCOCCOC(=O)C(CC)CCCC (stereo not given) | inactive
C=C1C2CCC(C2)C1(C)C (stereo not given) | inactive
COC(=O)Nc1nc2ccc(Sc3ccccc3)cc2[nH]1 | inactive
CCc1ccccc1O | inactive
CC1CC(OC(=O)c2ccccc2O)CC(C)(C)C1 (stereo not given) | inactive
CC(C)(C)C(=O)C1C(=O)c2ccccc2C1=O | inactive
CC(=O)[C@@]1(O)CC[C@H]2[C@@H]3CCC4=CC(=O)CC[C@]4(C)[C@H]3CC[C@@]21C | inactive
CCCCCC/C=C/CCCCCCCC(=O)O | inactive
CCOC(=O)[C@H](CCc1ccccc1)N[C@@H](C)C(=O)N1Cc2ccccc2C[C@H]1C(=O)O | inactive
Clc1cc(Cl)c(Cl)cc1Cl | inactive
Cc1ccc(N)c(S(=O)(=O)O)c1 | inactive
Nc1cc(-c2ccncc2)c[nH]c1=O | inactive
C=C(C)C(=O)OCCC[Si](OC)(OC)OC | inactive
O=C(c1ccc(O)cc1)c1ccc(O)cc1O | inactive
CC(C)(C)C1CCC(O)CC1 (stereo not given) | inactive
